Compounds without any hit were thinned out: in the full panel of roughly 79,000, 15% have a hit. A number with no mark means an inactive call. Active and inactive are the calls of the source. Cut-off read from the data, not from the text of the source: active = growth inhibition above about 70%; inactive = the rest.
Legend:
[1] = NCI Yeast Anticancer Drug Screen. Data for the sgs1 strain (AID 173);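 note: 0% = growth of vehicle-only control cultures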; settings: S. cerevisiae sgs1 mutant, hits give high values
Procedure, shortened: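 Relative growth inhibition, referenced to vehicle, was determined in a yeast strain with a defined alteration affecting DNA damage repair or cell cycle control after compound exposure.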

[2] = NCI Yeast Anticancer Drug Screen. Data for the mlh1 rad18 strain (AID 175); settings: S. cerevisiae mlh1 rad18 strain growth inhibition, hits give high values
Procedure, shortened: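 In this whole-cell yeast screen, a strain with altered DNA damage repair is challenged with compound, and its growth is measured against matched vehicle-treated controls.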

[3] = NCI Yeast Anticancer Drug Screen. Data for the rad18 strain (AID 177); settings: S. cerevisiae rad18 mutant growth inhibition, hits give high values
Procedure, shortened: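 Screen uses a yeast strain with a defined lesion in DNA damage repair; compound effect is read as loss of growth compared to untreated vehicle cultures.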

[4] = NCI Yeast Anticancer Drug Screen. Data for the rad52 strain (AID 147);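 note: 0% = growth of vehicle-treated control cultures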; settings: S. cerevisiae rad52 mutant growth inhibition, hits give high values
Procedure, shortened: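 Measured: yeast growth inhibition. System: strain with a defined DNA damage repair alteration. Reference: vehicle-treated control cultures.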

[5] = NCI Yeast Anticancer Drug Screen. Data for the wt1 strain (AID 149);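 note: 0% = growth of vehicle-treated wt1 cultures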; settings: S. cerevisiae wt1 strain (SPY 50644) growth inhibition, hits give high values
Procedure, shortened: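 wt1 strain grown with compound or vehicle; inhibition taken from the growth difference.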

[6] = NCI Yeast Anticancer Drug Screen. Data for the rad50EPP+ strain (AID 151);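 note: 0% = growth of vehicle-treated control cultures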; settings: S. cerevisiae rad50 mutant strain, hits give high values
Procedure, shortened: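 One strain with a rad50 alteration (rad50EPP+) was compound-treated, its growth then compared to that of vehicle controls.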

[7] = NCI Yeast Anticancer Drug Screen. Data for the mgt1 strain (AID 153); settings: S. cerevisiae mgt1 mutant growth inhibition, hits give high values
Procedure, shortened: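 After exposure of the mgt1 yeast mutant to compound, growth was measured and reported as inhibition compared with vehicle controls.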

[8] = NCI Yeast Anticancer Drug Screen. Data for the rad50 strain (AID 155);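 note: 0% = growth of vehicle-only cultures of the same strain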; settings: S. cerevisiae rad50 strain growth inhibition, hits give high values
Procedure, shortened: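 DNA repair mutant yeast, compound exposure, growth read-out; inhibition is taken relative to vehicle.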

[9] = NCI Yeast Anticancer Drug Screen. Data for the mec2-1 strain (AID 157); settings: S. cerevisiae mec2-1 strain, hits give high values
Procedure, shortened: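 Test agents were screened against the mec2-1 yeast strain, with defined DNA repair or cell cycle alteration. Growth was scored as inhibition against vehicle-only controls.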

[10] = NCI Yeast Anticancer Drug Screen. Data for the rad14 strain (AID 159);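 note: 0% = growth of vehicle-treated control cultures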; settings: S. cerevisiae rad14 strain growth inhibition, hits give high values
Procedure, shortened: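 DNA repair-defective yeast, compound-exposed; % growth inhibition derived by comparison with vehicle-treated controls.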

[11] = NCI Yeast Anticancer Drug Screen. Data for the sgs1 mgt1 strain (AID 161);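 note: 0% = growth of cultures given vehicle only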; settings: S. cerevisiae sgs1 mgt1 strain, hits give high values
Procedure, shortened: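 Mutant yeast exposed to compound; growth scored against vehicle-only wells.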

[12] = NCI Yeast Anticancer Drug Screen. Data for the CLN2oe strain (AID 163);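 note: 0% = growth of vehicle-only control cultures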; settings: S. cerevisiae CLN2oe strain, hits give high values
Procedure, shortened: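 Here, growth inhibition in a cell-cycle-altered yeast strain after compound exposure was quantified against vehicle control growth.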

[13] = NCI Yeast Anticancer Drug Screen. Data for the bub3 strain (AID 167); settings: S. cerevisiae bub3 mutant strain, hits give high values
Procedure, shortened: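 In this screen, a yeast mutant lacking normal mitotic checkpoint function is challenged with compound. Relative growth versus vehicle gives the inhibition value.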

[14] = NCI Yeast Anticancer Drug Screen. Data for the wt2 strain (AID 169);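 note: 0% = growth of vehicle-treated yeast cultures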; settings: S. cerevisiae wt2 strain growth inhibition, hits give high values
Procedure, shortened: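 Genetically defined yeast strains from a DNA-repair/cell-cycle panel were used. Compound-exposed yeast growth was measured, and the inhibition was calculated relative to vehicle treatment.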

[15] = at 5.0 µM (retest, dose inferred, filed as 0.5)
[16] = at 50.0 µM (retest, dose inferred, filed as 5.0)

## COc1ccc(/C=C2\SC(=S)N(/C=C/c3nc4ccccc4[nH]c3=O)C2=O)cc1OC
[1]; at 1.2 µM
  growth inhibition: 5%
[1]; at 3.7 µM
  growth inhibition: 14%
[1]; at 11.0 µM
  growth inhibition: 43%
[1]; at 33.0 µM
  growth inhibition: 85% (active)
[1]; at 100.0 µM
  growth inhibition: 94% (active)
[2]; [15]
  growth inhibition: -11%
[2]; [16]
  growth inhibition: 33%
[2]; at 50.0 µM
  growth inhibition: 61.6%
[3]; at 1.2 µM
  growth inhibition: 10%
[3]; at 3.7 µM
  growth inhibition: 20%
[3]; at 11.0 µM
  growth inhibition: 39%
[3]; at 33.0 µM
  growth inhibition: 67%
[3]; at 100.0 µM
  growth inhibition: 85% (active)

## N#CC(C(=O)Nc1ccccc1)C1=C(Cl)C(=O)c2ccccc2C1=O (stereo not drawn)
[4]; at 1.2 µM
  growth inhibition: 7%
[4]; at 3.7 µM
  growth inhibition: 57%
[4]; at 11.0 µM
  growth inhibition: 98% (active)
[4]; at 33.0 µM
  growth inhibition: 98% (active)
[4]; at 100.0 µM
  growth inhibition: 97% (active)
[5]; at 1.2 µM
  growth inhibition: -23%
[5]; at 3.7 µM
  growth inhibition: 12%
[5]; at 11.0 µM
  growth inhibition: 95% (active)
[5]; at 33.0 µM
  growth inhibition: 97% (active)
[5]; at 100.0 µM
  growth inhibition: 96% (active)
[6]; at 1.2 µM
  growth inhibition: 13%
[6]; at 3.7 µM
  growth inhibition: 43%
[6]; at 11.0 µM
  growth inhibition: 97% (active)
[6]; at 33.0 µM
  growth inhibition: 97% (active)
[6]; at 100.0 µM
  growth inhibition: 96% (active)
[7]; at 1.2 µM
  growth inhibition: 23%
[7]; at 3.7 µM
  growth inhibition: 6%
[7]; at 11.0 µM
  growth inhibition: 98% (active)
[7]; at 33.0 µM
  growth inhibition: 97% (active)
[7]; at 100.0 µM
  growth inhibition: 97% (active)
[8]; at 1.2 µM
  growth inhibition: 4%
[8]; at 3.7 µM
  growth inhibition: 38%
[8]; [15]
  growth inhibition: 9%
[8]; at 11.0 µM
  growth inhibition: 97% (active)
[8]; at 33.0 µM
  growth inhibition: 97% (active)
[8]; [16]
  growth inhibition: 98% (active)
[8]; at 50.0 µM
  growth inhibition: 91.8% (active)
[8]; at 100.0 µM
  growth inhibition: 96% (active)
[9]; at 1.2 µM
  growth inhibition: -8%
[9]; at 3.7 µM
  growth inhibition: 73% (active)
[9]; [15]
  growth inhibition: 73% (active)
[9]; at 11.0 µM
  growth inhibition: 98% (active)
[9]; at 33.0 µM
  growth inhibition: 97% (active)
[9]; [16]
  growth inhibition: 99% (active)
[9]; at 50.0 µM
  growth inhibition: 93% (active)
[9]; at 100.0 µM
  growth inhibition: 96% (active)
[10]; at 1.2 µM
  growth inhibition: -26%
[10]; at 3.7 µM
  growth inhibition: 42%
[10]; at 11.0 µM
  growth inhibition: 98% (active)
[10]; at 33.0 µM
  growth inhibition: 97% (active)
[10]; at 100.0 µM
  growth inhibition: 95% (active)
[11]; [15]
  growth inhibition: 8%
[11]; [16]
  growth inhibition: 98% (active)
[11]; at 50.0 µM
  growth inhibition: 93.1% (active)
[12]; at 1.2 µM
  growth inhibition: 4%
[12]; at 3.7 µM
  growth inhibition: 45%
[12]; at 11.0 µM
  growth inhibition: 98% (active)
[12]; at 33.0 µM
  growth inhibition: 97% (active)
[12]; at 100.0 µM
  growth inhibition: 96% (active)
[13]; at 1.2 µM
  growth inhibition: -49%
[13]; at 3.7 µM
  growth inhibition: -5%
[13]; [15]
  growth inhibition: 62%
[13]; at 11.0 µM
  growth inhibition: 97% (active)
[13]; at 33.0 µM
  growth inhibition: 97% (active)
[13]; [16]
  growth inhibition: 98% (active)
[13]; at 50.0 µM
  growth inhibition: 92% (active)
[13]; at 100.0 µM
  growth inhibition: 95% (active)
[14]; at 1.2 µM
  growth inhibition: -3%
[14]; at 3.7 µM
  growth inhibition: 26%
[14]; at 11.0 µM
  growth inhibition: 95% (active)
[14]; at 33.0 µM
  growth inhibition: 97% (active)
[14]; at 100.0 µM
  growth inhibition: 95% (active)
[1]; at 1.2 µM
  growth inhibition: 8%
[1]; at 3.7 µM
  growth inhibition: 41%
[1]; at 11.0 µM
  growth inhibition: 96% (active)
[1]; at 33.0 µM
  growth inhibition: 97% (active)
[1]; at 100.0 µM
  growth inhibition: 96% (active)
[2]; [15]
  growth inhibition: 64%
[2]; [16]
  growth inhibition: 98% (active)
[2]; at 50.0 µM
  growth inhibition: 91% (active)
[3]; at 1.2 µM
  growth inhibition: -15%
[3]; at 3.7 µM
  growth inhibition: -8%
[3]; at 11.0 µM
  growth inhibition: 90% (active)
[3]; at 33.0 µM
  growth inhibition: 98% (active)
[3]; at 100.0 µM
  growth inhibition: 97% (active)

Source: PubChem BioAssay (NCI)
